# Inconclusive results are not listed. Activity calls are given as the source filed them. The calls were made as follows: active = hit-call score of the fitted dose curve at least 0.9, where 1 is the maximum; inconclusive = response in the unintended direction; inactive = score below 0.9.
# Molecular target: Estrogen receptor beta (Homo sapiens) (UniProt Q92731)
# Assay: OT_ER_ERbERb_0480: Odyssey Thera (OT) 8-hour HEK293T Protein-Complementation Assay for Estrogen Receptor-beta/-beta Homodimer (AID 2283357);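 also: active means signal gain over DMSO baseline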
# Summary of the method: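 Readout: increase in mean fluorescence intensity (nucleus for agonists; nucleus plus cytoplasm for antagonists) relative to DMSO, from a reporter-fragment complementation of human ER-beta LBD homodimer in HEK293T cells dosed 8 hours.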
# Estrogen receptor beta (Homo sapiens), sequence (Q92731 whole entry, looked up): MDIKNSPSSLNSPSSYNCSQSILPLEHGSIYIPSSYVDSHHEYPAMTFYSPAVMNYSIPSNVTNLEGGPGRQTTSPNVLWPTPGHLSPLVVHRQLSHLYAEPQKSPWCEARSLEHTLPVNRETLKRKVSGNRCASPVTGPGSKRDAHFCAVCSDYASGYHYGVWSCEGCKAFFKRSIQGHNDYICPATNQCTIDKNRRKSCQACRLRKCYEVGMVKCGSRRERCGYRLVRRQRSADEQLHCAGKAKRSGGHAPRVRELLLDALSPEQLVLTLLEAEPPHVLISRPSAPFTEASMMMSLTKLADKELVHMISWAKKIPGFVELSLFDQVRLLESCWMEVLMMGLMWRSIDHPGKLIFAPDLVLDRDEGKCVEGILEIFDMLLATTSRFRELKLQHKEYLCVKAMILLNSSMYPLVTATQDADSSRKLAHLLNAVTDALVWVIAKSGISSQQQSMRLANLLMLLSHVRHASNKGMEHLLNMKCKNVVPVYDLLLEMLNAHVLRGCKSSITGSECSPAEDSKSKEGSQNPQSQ
Structure (SMILES),outcome,AC50
C=C(C)[C@@H]1CC=C(C)C(=O)C1,inactive,–
O=P(O)(O)O,inactive,–
OCC#CCO,inactive,–
CCC(=O)O[C@@H]1C[C@H]2CC[C@]1(C)C2(C)C,inactive,–
CN(C)c1cccc(O)c1,inactive,–
CC(C)CCCCCCCCCCCCCCC(=O)O,inactive,–
CC1CC(O)CC(C)(C)C1 (centres undefined),inactive,–
CC(C)c1ccccc1O,inactive,–
O=C(CC(=O)c1ccccc1)c1ccccc1,inactive,–
COc1ccccc1N=Nc1c(S(=O)(=O)O)cc2cc(S(=O)(=O)O)cc(NC(C)=O)c2c1O,inactive,–
[O-]n1ccccc1=S.[O-]n1ccccc1=S.[Zn+2],inactive,–
CC(CN=Cc1ccccc1O)N=Cc1ccccc1O (centres undefined),inactive,–
CCCC(=O)OC(C)(C)Cc1ccccc1,inactive,–
OC[C@H]1O[C@@H]2O[C@H]3[C@H](O)[C@@H](O)[C@@H](O[C@H]4[C@H](O)[C@@H](O)[C@@H](O[C@H]5[C@H](O)[C@@H](O)[C@@H](O[C@H]6[C@H](O)[C@@H](O)[C@@H](O[C@H]7[C@H](O)[C@@H](O)[C@@H](O[C@H]8[C@H](O)[C@@H](O)[C@@H](O[C@H]9[C@H](O)[C@@H](O)[C@@H](O[C@H]1[C@H](O)[C@H]2O)O[C@@H]9CO)O[C@@H]8CO)O[C@@H]7CO)O[C@@H]6CO)O[C@@H]5CO)O[C@@H]4CO)O[C@@H]3CO,inactive,–
C=CC(C)(O)CCC=C(C)C (centres undefined),inactive,–
C=C(C)C(=O)OCCOC1CC2CC1C1C=CCC21 (centres undefined),inactive,–
O=Cc1ccccc1S(=O)(=O)O,inactive,–
ON=C1CCCCC1,inactive,–
O=C1NC2NC(=O)NC2N1 (centres undefined),–,22.1 µM (active)
